Where “and” joins values, the source holds several entries; their conditions need not be identical. Equal values may be shown once. The campaign covered roughly 360,000 compounds. About 11,000 (3.1%) were called active. Rule as the data show it: active = activity change below about -30%; inactive = the rest. Many of the other results were omitted from the sample, so actives are more common in it than they were. Some compounds were tested as several samples or in several runs, with calls that do not always agree.
target: D(1A) dopamine receptor (Homo sapiens) (UniProt P21728); assay: Antagonist of Human D 1 Dopamine Receptor: qHTS; settings: HEK293 TREx D1 cells, calcium flux, dopamine EC80; at 10 µM; stronger effect = lower value
Sequence (P21728 whole entry, looked up): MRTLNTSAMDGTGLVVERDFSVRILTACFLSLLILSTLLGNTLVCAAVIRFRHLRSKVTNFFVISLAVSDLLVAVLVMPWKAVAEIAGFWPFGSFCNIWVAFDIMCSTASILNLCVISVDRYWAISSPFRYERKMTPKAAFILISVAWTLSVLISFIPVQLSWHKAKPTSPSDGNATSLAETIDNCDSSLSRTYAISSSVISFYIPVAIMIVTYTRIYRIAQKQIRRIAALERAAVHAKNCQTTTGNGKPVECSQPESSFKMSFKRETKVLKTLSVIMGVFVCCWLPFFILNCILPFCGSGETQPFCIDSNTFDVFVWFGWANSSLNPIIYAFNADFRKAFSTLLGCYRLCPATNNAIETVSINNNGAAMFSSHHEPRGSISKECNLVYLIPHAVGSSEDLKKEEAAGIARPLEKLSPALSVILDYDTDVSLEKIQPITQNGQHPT
In short: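 Compound effects on dopamine-evoked calcium signalling were measured in tetracycline-induced HEK293 Trex D1 cells. Dopamine at EC80 followed a 180 s compound pre-read, and fluorescence was tracked kinetically for 180 s more.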
% is scaled to controls: 0 for no effect and ±100 for the full control effect.

Compound | activity change, negative = inhibition
O=C1CCc2cc(S(=O)(=O)Nc3ccc(C(F)(F)F)cc3)cc3c2N1CC3 | -8.34% (inactive)
O=S(=O)(c1ccc(Br)cc1)N1CCC(c2nc3ccccc3[nH]2)CC1 | -31.8% (active)
COc1ccccc1-c1cc2nc(C)c(CCC(=O)NC3CCCCC3)c(C)n2n1 | 2.22% (inactive)
COCCn1c(=O)[nH]c(=O)c2cc(C(=O)c3cc(OC)ccc3O)cnc21 | 12.3% (inactive)
Cc1nc2nc(NCc3cccc(Br)c3)[nH]n2c(=O)c1Cc1ccccc1 | -2.6% (inactive)
CCN(CC)CCN(C(=O)c1ccc(N2C(=O)CCC2=O)cc1)c1nc2cc3c(cc2s1)OCO3 | 6.3% (inactive)
Cc1cccc(NC(=O)c2ccc3nc(C(C)C)oc3c2)c1C | 9.09% (inactive)
COC(=O)[C@]1(C)N[C@H](c2ccc(-c3ccc(Cl)c(Cl)c3)cc2)[C@@H]2C(=O)N(C)C(=O)[C@@H]21 | -31.4% (active)
O=C(Nc1ccc(C(=O)OCc2cc(=O)n3nc(C4CC4)sc3n2)cc1)c1ccc(F)cc1 | 4.99% (inactive)
COc1ccc(C2CC(=O)NC(=O)C2)cc1 | 6.98% (inactive)
CC(=O)c1ccc(NC(=O)CCc2nc(-c3ccc(C)cc3)no2)cc1 | 6.08% (inactive)
COc1cc(C)ccc1OCCSc1nc2ccc(NC(=O)c3ccc(C)cc3)cc2s1 | 5.21% (inactive)
CCCC(=O)Nc1cc(C(=O)NCc2ccc(OC)cc2)ccc1S(=O)(=O)c1ccc(Cl)cc1 | 3.26% (inactive)
COc1ccc(CCNC(=O)c2ccccc2OCc2ccccc2)cc1 | -35% (active)
NS(=O)(=O)c1ccc2nc(NC(=O)COc3ccccc3)sc2c1 | -38.3% (active)
CC(=O)Nc1cccc(NC(=O)CSc2cn(CC(=O)N3CCCC3)c3ccccc23)c1 | 12.2% (inactive)
CC(=O)N1CCCc2cc(S(=O)(=O)N3CCCC(C(=O)N4CCN(c5cccc(Cl)c5)CC4)C3)ccc21 (configuration not stated) | -14.3% (inactive) and -32% (active)
COc1cc(COCC(O)CN2CCN(Cc3ccc4c(c3)OCO4)CC2)cc(OC)c1OC (configuration not stated) | -31.1% (active)
CC(C)c1ccc(NC(=S)NC2CC3C=CC2C3)cc1 (configuration not stated) | -34.1% (active)
Cc1ccc(NC(=O)CCNS(=O)(=O)c2ccc3c(c2)oc(=O)n3C)cc1C | -0.228% (inactive)
Cc1nc2nc(SCC(=O)N(Cc3ccccc3)C(C)C)nn2c(C)c1Cc1ccccc1Cl | -7.72% (inactive)
COc1cccc(CNS(=O)(=O)c2ccc3c(c2)N(C(C)=O)CCS3)c1 | 3.44% (inactive)

Compound | activity change, negative = inhibition
O=C(CSc1nnc(-c2ccncc2)n1-c1ccccc1)Nc1ccc(Cl)c(Cl)c1 | 7.05% (inactive)
CCc1nnc(NC(=O)c2ccc(S(=O)(=O)NC3CCCCC3)cc2)s1 | 1.91% (inactive)
O=C(NCc1ccc(Cl)cc1)c1cc2c(nc3sccn32)s1 | -58.9% (active)
CC(=O)c1ccc(NC(=O)CSc2nc(-c3ccccc3F)nc3c2c(=O)n(C)c(=O)n3C)cc1 | -0.158% (inactive)
CCOc1ccccc1CNC(=O)c1ccc2c(c1)nc1n2CCC(C)C1 (configuration not stated) | -12.2% (inactive)
O=c1c(NCc2cccs2)nccn1-c1ccccc1 | -12.1% (inactive)
CSc1ccc(CCNC(=O)c2ccc3c(c2)nc2n3CCOC2)cc1 | 11.3% (inactive)
COc1ccc(N(C)C(=O)C2CCN(S(=O)(=O)c3cc(Br)cc4c3N(C(C)=O)CC4)CC2)cc1 | 6.85% (inactive)
O=C(CCCc1ccccc1)NCc1ccccc1 | -7.61% (inactive)
COc1cc(OC)cc(-c2nc3nc(C)c(CCC(=O)Nc4ccccc4)c(C)n3n2)c1 | 2.44% (inactive)
Cc1cccc(N2CCN(C(=O)CCSCc3ccccc3F)CC2)c1C | 10% (inactive)
O=C(CSc1n[nH]c(-c2cccnc2)n1)Nc1ccc(Cl)cc1 | 24.7% (inactive)
COc1ccc(-c2nc3ccc(C(=O)NCc4ccc(C)cc4)cc3nc2-c2ccc(OC)cc2)cc1 | -1.2% (inactive)
Cc1ccc2nsnc2c1NC(=O)c1ccccc1[N+](=O)[O-] | 7.5% (inactive)
Cc1ccc(Cl)cc1N(C)C(=O)C1CCCN(c2ncnc3onc(-c4ccc(F)cc4)c23)C1 (configuration not stated) | 3.58% (inactive)
Cc1ccc(-c2ccc(CCC(=O)O)n2-c2ccc(C(N)=O)cc2)cc1 | -5.89% (inactive)
CCOc1ccccc1/C=N/NC(=O)CNC(=O)COc1ccccc1 | -1.88% (inactive)
CCc1cccc(NC(=O)Cn2nc(CC)n3c(cc4cc(C)ccc43)c2=O)c1 | 4.91% (inactive)
Cn1c(=O)c2c(nc(SCC(=O)Nc3ccc(F)cc3)n2Cc2ccccc2)n(C)c1=O | 6.42% (inactive)
Cn1ccc2cc(S(=O)(=O)N3CCCC(C(=O)NCc4ccccc4F)C3)ccc21 (configuration not stated) | -17.1% (inactive)
COc1ccccc1NC(=O)CN1C(=O)c2ccccc2Sc2ccc(C(=O)N3CCCC3)cc21 | 9.27% (inactive)
COc1ccc(NC(=O)CSc2nccn2Cc2ccc3c(c2)OCO3)cc1 | 6.87% (inactive)

Compound | activity change, negative = inhibition
CN1CCN(c2ccc(NC(=O)COc3ccc(Cl)cc3Cl)cc2)CC1 | -32% (active)
COc1ccccc1C(=O)NC(CCSC)C(=O)N1CCN(C(C)=O)CC1 (configuration not stated) | -23.2% (inactive)
CC1CCN(c2nc3ccc(C(=O)N4CCN(c5ccccc5)CC4)cc3s2)CC1 | 4.36% (inactive)
Cc1c(Cl)cccc1NC(=O)N1CCN(C(=O)c2nsc3ccccc23)CC1 | -9.22% (inactive)
COc1ccc(C(=O)C2CCCN(Cc3cccn3-c3ccccn3)C2)c(C)c1 (configuration not stated) | -34.5% (active)
CC1CCN(c2ccc([N+](=O)[O-])cc2C(N)=O)CC1 | -6.77% (inactive)
COc1cc([N+](=O)[O-])cc([N+](=O)[O-])c1NC(=O)N1CCOCC1 | -32.7% (active)
COc1cc(OC)c(NC(=O)c2c3c(nn2C)-c2ccccc2SC3)cc1Cl | 2.27% (inactive)
Cc1ccc(Cl)cc1N1CCN(S(=O)(=O)c2cc3[nH]c(=O)c(=O)[nH]c3cc2C)CC1 | 1.65% (inactive)
O=S(=O)(c1cccc(-c2nnc3n2CCCCC3)c1)N1CCOCC1 | 2.28% (inactive)
O=C(CC1NCCNC1=O)Nc1ccc(Oc2ccccc2)cc1 (configuration not stated) | 1.7% (inactive)
COc1cccc(NC(=O)CC2C(=O)NCCN2C(=S)Nc2ccc(F)cc2)c1 (configuration not stated) | -8.91% (inactive)
O=C1C=C(c2cc(C(F)(F)F)cc(C(F)(F)F)c2)C[C@@H](c2ccc3c(c2)OCO3)C1 | -12.8% (inactive)
CN(c1ccc(C(=O)N2CCc3ccccc3C2)cc1)S(C)(=O)=O | 1.19% (inactive)
Cc1nn(CC(=O)NCCc2ccccc2)c(=O)c2c1sc1ccccc12 | -1.1% (inactive)
COc1ccc(NC(=O)CSc2nnc(-c3nnn(-c4ccc(F)cc4)c3C)o2)cc1 | -7.41% (inactive)
COc1ccc(CCNC(=O)c2cnc3sc(N4CCCCCC4)nn3c2=O)cc1OC | -6.51% (inactive)
O=C(NCCc1ccccc1)c1ccc2c(c1)N(Cc1ccccc1)C(=O)c1ccccc1S2(=O)=O | -40.3% (active)
O=C(NCc1ccc(Cl)cc1)c1cc(=O)nc2sc(-c3ccccc3)nn12 | 0.956% (inactive)
CCCc1cc(C(=O)Nc2ccc(Cl)cn2)cs1 | 11% (inactive)
CC(C)(C)c1cc(C(=O)NN)n(Cc2ccc(Cl)cc2Cl)n1 | -27.8% (inactive)
O=S(=O)(Nc1ccccc1Br)c1cccs1 | 11.5% (inactive)

Compound | activity change, negative = inhibition
O=C(CSc1oc(-c2ccccc2)nc1S(=O)(=O)c1ccc(Br)cc1)NC1CCCCC1 | 8.79% (inactive)
CC1CCc2noc(NC(=O)c3ccc([N+](=O)[O-])cc3)c2C1 (configuration not stated) | -19.9% (inactive)
COc1c(Cl)cc(C(=O)N(Cc2ccccc2F)C2CCS(=O)(=O)C2)cc1Cl (configuration not stated) | -0.91% (inactive)
N#CC(C(=O)c1ccc(S(=O)(=O)N2CCCCCC2)cc1)c1nc2ccccc2[nH]1 (configuration not stated) | -22.2% (inactive)
Cc1ccc2nc(C)c3c(c2c1)N(c1ccccc1)CC3 | -47.3% (active)
Cc1ccc(S(=O)(=O)c2nnn3c2nc(N2CCN(c4ccccc4F)CC2)c2cc(Cl)ccc23)cc1C | -0.0376% (inactive)
CCOc1ccc(N2CC(C)Cn3c2nc2c3c(=O)n(Cc3c(F)cccc3Cl)c(=O)n2C)cc1 (configuration not stated) | -2.48% (inactive)
Cc1ccc(CN(C(=O)COc2ccc(Cl)cc2C)C2CCS(=O)(=O)C2)o1 (configuration not stated) | -2.94% (inactive)
CCOc1ccc(C(=O)NC(=S)Nc2ccc(N3CCOCC3)c(Cl)c2)cc1[N+](=O)[O-] | -18.8% (inactive)
COc1ccc(S(=O)(=O)N(CC(=O)NCc2ccco2)c2ccc(F)cc2)cc1 | -3.07% (inactive)
CCN1CCN(Cc2c(O)ccc3c(=O)c(-c4ccc(OC)c(OC)c4)c(C(F)(F)F)oc23)CC1 | 10.8% (inactive)
CCOc1cccc(NC(=O)c2ccc(F)c(S(=O)(=O)N(CC)c3cccc(C)c3)c2)c1 | 16.1% (inactive)
Cc1cccc(OCC(O)Cn2c(=N)n(CCN3CCOCC3)c3ccccc32)c1 (configuration not stated) | -8.76% (inactive)
CCOc1ccccc1N(CC)C(=O)c1cc2ccc3cccnc3c2[nH]1 | 15.7% (inactive)
CCN(c1ccccc1)S(=O)(=O)c1cc(C(=O)NCc2ccccn2)ccc1C | -89.3% (active)
COc1ccc(N2CCN(c3cc(C)nc4nncn34)CC2)cc1 | -2.83% (inactive)
CCN1CCCC1CNC(=O)Cn1cnc2ccc(S(=O)(=O)N3CCC(C)CC3)cc2c1=O (configuration not stated) | -45% (active)
CCC(=O)N1c2ccccc2CC1C(=O)N1CCN(c2cccc(OC)c2)CC1 (configuration not stated) | -5.92% (inactive)
COc1ccc(NC(=O)C2=CC(c3ccc(OC)c(OC)c3)=NS(=O)(=O)N2C)cc1 | -44.8% (active)
O=C(Cn1cc(SCc2ccccc2)c2ccccc21)N1CCCCC1 | -7.17% (inactive)
CCCOC(=O)c1c(NC(=O)c2cc3nc(-c4ccc(OC)cc4)cc(C(F)(F)F)n3n2)sc2c1CCCC2 | 1.36% (inactive)

From PubChem BioAssay AID504652 (National Center for Advancing Translational Sciences (NCATS), 2011)
